ALDH1A1 inh-1 – blocks purified human ALDH1A1 activity | Purified ALDH1A1, NADH fluorescence, propionaldehyde substrate | Potency, µM (top dose mostly 75.3 µM), usual class: inhibitors | 220,000 compounds, 7.3% hits; active = well fitted inhibition curve with a large enough effect, not every such curve was filed as active; inconclusive = small, poorly fitted or top-dose-only effect, or another doubt; inactive = no such curve, though single readings can be large or run the other way
IMPase Li cell – cell-permeable IMPase inhibitors with lithium potentiation; 210,000 compounds, 0.35% hits; CHO-M1 cells, IP1 TR-FRET (IP-One), carbachol + lithium; Potency, µM (top dose mostly 59.4 µM), hits mostly inhibitors;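 note: IP1 builds up when IMPase is blocked and the TR-FRET signal falls; nearly all actives have a fitted effect of over 50% in size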
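CHO cells stably expressing M1 receptor (2000/well, cultured 16–30 h) treated 30 min at 37C with compound plus low lithium. Cytosolic IP1 by TR-FRET (665/620 ratio and 620 channel) after 10 min lysis; AC50 by Hill fit.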
IMPase inh – IMPase inhibition in cells; 120,000 tested, under 10 active; P97697; CHO-M1 cells, IP1 accumulation, HTRF TR-FRET ratio; inhibition (IP1 accumulation), % at 46.1 µM; AID 901; active = well fitted curve in the direction sought with a large enough effect in the signal ratio, not every such curve was filed as active; inconclusive = small, poorly fitted or top-dose-only effect, or a change in a side signal; inactive = no such curve, though single readings can be large or run the other way; the % refers to the signal ratio;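 note: cells stimulated with carbachol in lithium chloride buffer; higher means more IMPase inhibition seen as more IP1 and lower FRET ratio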
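CHO-M1 cells (CHO stably expressing M1 receptor), compound up to 46 uM final, stimulated with carbachol (50 uM as added) in buffer with 50mM LiCl, pH 7.4, 30 min at 37C. Cytosolic IP1 read by TR-FRET; AC50 from Hill fits.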
PNC assembly inh – perinucleolar compartment assembly inhibition. PC3M PTB-GFP, PNC prevalence imaging, 16 h; stronger effect = lower value. activity change (PNC), negative = inhibition, % at 10 µM. 140,000 compounds, 3.1% hits. AID 2417;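 active = readout at or below -70, meaning at least 70% loss of cells showing the perinucleolar compartment, a nuclear body marking cancer cells; inconclusive = readout between -30 and a set limit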
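PC3M cells stably expressing PTB-GFP, 750–1000 cells/well, treated 16 h at 37 °C with compound (23 nl of library stock), in duplicate. After paraformaldehyde fixation and Hoechst stain, imaged at 20x; PNC prevalence scored by image analysis.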
12-hLO inh – inhibitors of human 12-lipoxygenase (ALOX12). purified 12-hLO, xylenol orange hydroperoxide absorbance. 150,000 compounds, 0.12% hits. Potency, µM (series often up to 57.1 µM), usual class: inhibitors. P18054; note: nearly all actives have a fitted effect of over 55% in size
Target sequence (P18054 whole entry, looked up): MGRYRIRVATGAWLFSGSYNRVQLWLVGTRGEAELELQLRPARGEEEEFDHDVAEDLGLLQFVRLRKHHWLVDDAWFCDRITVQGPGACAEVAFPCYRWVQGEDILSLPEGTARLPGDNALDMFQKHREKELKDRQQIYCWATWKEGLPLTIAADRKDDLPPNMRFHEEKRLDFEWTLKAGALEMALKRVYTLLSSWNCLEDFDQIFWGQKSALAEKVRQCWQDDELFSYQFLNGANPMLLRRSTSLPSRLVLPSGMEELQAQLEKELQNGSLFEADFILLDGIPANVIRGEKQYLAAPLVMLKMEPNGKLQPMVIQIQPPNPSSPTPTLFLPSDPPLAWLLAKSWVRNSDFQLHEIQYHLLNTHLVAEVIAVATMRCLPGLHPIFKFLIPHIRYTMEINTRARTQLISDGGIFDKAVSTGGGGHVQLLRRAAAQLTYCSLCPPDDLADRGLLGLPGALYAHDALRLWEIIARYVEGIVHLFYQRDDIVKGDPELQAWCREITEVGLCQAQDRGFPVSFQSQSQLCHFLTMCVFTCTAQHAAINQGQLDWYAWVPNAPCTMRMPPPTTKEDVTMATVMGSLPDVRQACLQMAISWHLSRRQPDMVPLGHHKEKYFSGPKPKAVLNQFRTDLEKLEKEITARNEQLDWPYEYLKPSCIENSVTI
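Xylenol orange chromogenic assay: hydroperoxide from 12hLO oxidises Fe(II), giving red-shifted Fe(III)-XO absorbance. Conditions: 150 nM enzyme, 40 uM arachidonic acid, 25 mM Hepes pH 7.0, 0.01% Triton X-100, 30 min, room temperature.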
HPGD block – blocks human HPGD enzyme activity | purified HPGD, NADH fluorescence kinetic, PGE2 substrate | Potency, µM, usual class: inhibitors | 150,000 compounds, 4.3% hits | AID 894; active = well fitted inhibition curve with a large enough effect, not every such curve was filed as active; inconclusive = small, poorly fitted or top-dose-only effect, or another doubt; inactive = no such curve, though single readings can be large or run the other way
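NADH formation kinetics: reaction with 30 uM PGE2 and 1 mM NAD+ (final), 20 nM enzyme, Tris-HCl pH 8 with Tween 20, after 15 min compound preincubation at room temperature. Fluorescence change, last versus first of five reads.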
HPGD inh cf – human HPGD enzyme inhibition, confirmation; shares compounds with HPGD block; recombinant HPGD, NADH fluorescence, PGE2 substrate; Potency, µM (top dose mostly 57.1 µM), actives largely listed as inhibitors; 90 compounds, 90% hits; AID 2429; calls by dose curve
ALDH1A1 inh-2 – Confirms inhibition of human ALDH1A1 with counterscreen; shares compounds with ALDH1A1 inh-1; purified ALDH1A1, NADH fluorescence, propionaldehyde/NAD+; Potency, µM (series often up to 57.1 µM), actives largely listed as inhibitors; 90 compounds, 90% hits; calls by dose curve
Each line names hits and unclear results; the compound was inactive in the other large screens (follow-up assays come after a bar, where shown). The list is not random: actives were taken first. Their share in the collection is about 11%. Unless noted, calls come from the whole dose curve; as a rule, active = well fitted curve in the direction sought with a large enough effect; inconclusive = small, poorly fitted or top-dose-only effect, or another doubt; inactive = no such curve, though single readings can be large; an effect the other way counts as inactive or inconclusive.

O=C1NC(=Nc2ccccc2)S/C1=C/c1cccnc1	none (no result: IMPase inh, PNC assembly inh, 12-hLO inh, HPGD block)
COc1ccc2cc(C(=O)N3CCCCCC3)sc(=O)c2c1OC	ALDH1A1 inh-1 8.9µM, HPGD block 0.13µM | HPGD inh cf 0.25µM
COc1cc(NC(=O)CN2CCN(S(=O)(=O)c3ccc(C(C)C)cc3)CC2)cc(OC)c1	ALDH1A1 inh-1 2.2µM | ALDH1A1 inh-2 3.2µM
CCc1ccc(C2c3c(oc4ccc(F)cc4c3=O)C(=O)N2CCc2ccc(OC)cc2)cc1 (centres undefined)	none (no result: ALDH1A1 inh-1, IMPase Li cell, PNC assembly inh, 12-hLO inh, HPGD block)
Cc1ccc(C(=O)Nc2ccc(C(=O)N3CCCCC3)cc2)cc1	ALDH1A1 inh-1 inconclusive (no result: IMPase inh, PNC assembly inh, 12-hLO inh, HPGD block)
Cc1ccc(S(=O)(=O)/C=C/C#N)cc1	ALDH1A1 inh-1 0.056µM (no result: IMPase inh, PNC assembly inh, 12-hLO inh, HPGD block) | ALDH1A1 inh-2 0.063µM
CN(C)C(=O)c1ccc(-c2nc(N(C)C)c3ccccc3n2)cc1	ALDH1A1 inh-1 inconclusive, HPGD block 0.32µM (no result: IMPase inh, PNC assembly inh) | HPGD inh cf 2.5µM
O=C(CCNc1ccc(Cc2ccncc2)cc1)c1cccc([N+](=O)[O-])c1	ALDH1A1 inh-1 0.4µM (no result: IMPase inh, PNC assembly inh, 12-hLO inh, HPGD block) | ALDH1A1 inh-2 0.5µM
Cc1ccc(-c2n[nH]c(=S)n2/N=C/c2c(C)nn(-c3ccccc3)c2C)cc1	HPGD block 1.1µM | HPGD inh cf 0.5µM
Cc1cc(-c2nnc3n2CCCCC3)c(C)n1-c1ccccc1	ALDH1A1 inh-1 inconclusive, PNC assembly inh inconclusive, HPGD block 0.16µM | HPGD inh cf 0.089µM
COc1ccc(S(=O)(=O)N(C)c2ccc(C(=O)N3CCC(C(N)=O)CC3)cc2)cc1	none | HPGD inh cf inactive
CN(C)C(=O)c1ccc(-c2nc(NCc3ccccc3)c3ccccc3n2)cc1	HPGD block inconclusive (no result: IMPase inh, PNC assembly inh) | HPGD inh cf 14µM
CCCCOc1ccc(C(=O)CCN2CCCCC2)cc1	ALDH1A1 inh-1 0.045µM, IMPase inh inconclusive | ALDH1A1 inh-2 0.79µM
C/C(=N\[N+](C)(C)C)c1ccc(C)c(C)c1	none (no result: IMPase inh, PNC assembly inh)
COc1ccccc1OCCSc1nnnn1-c1ccc(C)cc1	PNC assembly inh inconclusive
CC(=O)Nc1sc2c(c1C(N)=O)CCCC2	none
O=C(O)[C@H]1CCCN(CCC=C(c2ccccc2)c2ccccc2)C1	none (no result: PNC assembly inh)
CCCCCSc1nc2c(c(=O)[nH]c(=O)n2C)n1CCc1ccccc1	ALDH1A1 inh-1 0.71µM, PNC assembly inh inconclusive | ALDH1A1 inh-2 1.3µM
COCc1cc(C)nc(N/N=C/c2ccc(Cl)c(Cl)c2)c1C#N	none
COCCN(C(=O)Cc1cccs1)C(C(=O)NCc1ccc(OC)cc1)c1ccc(C(C)C)cc1 (centres undefined)	ALDH1A1 inh-1 0.28µM | ALDH1A1 inh-2 0.25µM
Cc1cccc(Cn2c(N3CCCCC3C)nc3c2c(=O)[nH]c(=O)n3C)c1 (centres undefined)	ALDH1A1 inh-1 0.28µM | ALDH1A1 inh-2 0.25µM
CC1CCN(Cc2nc3c(c(=O)n(C)c(=O)n3C)n2CCCc2ccccc2)CC1	ALDH1A1 inh-1 0.63µM | ALDH1A1 inh-2 0.5µM
OCCCNCc1ccncc1	none (no result: IMPase inh, PNC assembly inh)
Cc1ccc(S(=O)(=O)N[C@@H](Cc2ccccc2)C(=O)CCl)cc1	ALDH1A1 inh-1 0.79µM, HPGD block 20µM | ALDH1A1 inh-2 0.45µM
O=C1c2[nH]nc(-c3ccccc3)c2C(c2ccccc2)N1c1cccc(C(F)(F)F)c1 (centres undefined)	none (no result: ALDH1A1 inh-1, IMPase Li cell, PNC assembly inh, 12-hLO inh, HPGD block)
O=C(c1ccc2c(=O)n(Cc3ccc4c(c3)OCO4)c(=S)[nH]c2c1)N1CCCCC1	IMPase Li cell inconclusive, PNC assembly inh inconclusive, HPGD block 0.4µM | HPGD inh cf inconclusive
CC1CN(C(=O)c2cc(S(=O)(=O)N3CCCC3)c(Cl)cc2Cl)CC(C)O1 (centres undefined)	PNC assembly inh inconclusive

From PubChem BioAssay
